# Where “and” joins values, the source holds several entries; their conditions need not be identical. Equal entries are not always repeated. Inconclusive results are not listed. Entries that show only a call come without a potency. Calls of active or inactive are those of the source. The call rests on the fitted dose curve; in most records, active means well fitted curve in the direction sought with a large enough effect in the repeat runs; inconclusive means weak or mixed curves; inactive means no such curve, though single readings can be large; an effect the other way counts as inactive or inconclusive.
# Target: Cytochrome P450 2D6 (Homo sapiens) (UniProt P10635)
# Experiment: Cytochrome P450 family 2 subfamily D member 6 (CYP2D6) small molecule antagonists: luciferase biochemical (cell-free) qHTS assay (AID 1645840); further: nearly all actives have a fitted effect of over 55% in size; further: potency means the concentration at half of the fitted maximal effect
# Details: P450-Glo CYP2D6 enzyme, luciferin luminescence, 1 h; series mostly up to 57.4 µM
# In short: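 P450-Glo CYP2D6 system: proluciferin substrate converted by enzyme to luciferin, read by luminescence proportional to activity. Enzyme-substrate mix with compound 10 min at room temperature, then NADPH regeneration 1 h before detection reagent.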
# Sequence of Cytochrome P450 2D6 (Homo sapiens) (P10635 whole entry, looked up): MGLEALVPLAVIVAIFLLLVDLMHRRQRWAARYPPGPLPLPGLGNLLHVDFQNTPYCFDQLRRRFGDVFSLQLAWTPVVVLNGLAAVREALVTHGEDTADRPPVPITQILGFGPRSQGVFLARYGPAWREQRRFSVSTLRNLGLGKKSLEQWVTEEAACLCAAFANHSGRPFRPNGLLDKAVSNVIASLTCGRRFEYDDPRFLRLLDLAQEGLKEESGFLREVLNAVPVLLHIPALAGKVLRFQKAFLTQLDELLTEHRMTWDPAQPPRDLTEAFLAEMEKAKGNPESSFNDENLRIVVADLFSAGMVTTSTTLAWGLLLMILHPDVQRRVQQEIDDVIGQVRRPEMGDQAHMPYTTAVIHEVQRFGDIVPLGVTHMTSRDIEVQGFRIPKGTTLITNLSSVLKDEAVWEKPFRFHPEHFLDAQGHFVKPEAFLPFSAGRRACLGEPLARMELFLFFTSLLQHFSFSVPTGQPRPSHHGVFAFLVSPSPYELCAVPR
SMILES,"activity change, negative = inhibition",Potency
C[C@@H]1CC[C@@]2(OC1)O[C@H]1C[C@H]3[C@@H]4CC[C@H]5C[C@@H](O)CC[C@]5(C)[C@H]4CC(=O)[C@]3(C)[C@H]1[C@@H]2C,8.49% [at 4.83 µM] (inactive),–
O=C1NS(=O)(=O)c2ccccc21,–,inactive
O=c1cc(CO)occ1O,–,inactive
CC1(C)Oc2ccc(C#N)cc2[C@@H](N2CCCC2=O)[C@@H]1O,–,inactive
O=C(O)[C@@H]1CSCN1,–,inactive
CCN(CC)CCNC(=O)c1cc(Cl)c(N)cc1OC,–,15.5 µM (active)
Nc1ccc(S(=O)(=O)Nc2ccc(Cl)nn2)cc1,–,inactive
NC(=O)N/N=C/c1ccc([N+](=O)[O-])o1,–,13.4 µM (active)
CN(N=O)C(=O)N[C@@H]1[C@@H](O)[C@H](O)[C@@H](CO)O[C@@H]1O,–,inactive
CN1CCN(C2Cc3ccccc3Sc3ccc(Cl)cc32)CC1 (stereo unspecified),–,0.121 µM (active)
CN(C)CCC=C1c2ccccc2CCc2ccccc21,–,5.49 µM (active) and 9.52 µM (active)
CNCCCC1c2ccccc2C=Cc2ccccc21,–,3.09 µM (active)
CNC(=O)Oc1ccc2c(c1)[C@]1(C)CCN(C)[C@@H]1N2C,–,0.977 µM (active)
c1ccc2c(CC3=NCCN3)cccc2c1,–,15.5 µM (active)
O=C1N=C(O)CN1/N=C/c1ccc(-c2ccc([N+](=O)[O-])cc2)o1,–,inactive
O=c1[nH]c(=O)c2[nH]c(=O)[nH]c2[nH]1,4.14% [at 11.5 µM] (inactive),–
C[C@H](N)[C@H](O)c1cccc(O)c1,–,inactive
Cc1c(O)cccc1C(=O)N[C@@H](CSc1ccccc1)[C@H](O)CN1C[C@H]2CCCC[C@H]2C[C@H]1C(=O)NC(C)(C)C,–,3.47 µM (active)
CN1CCCCC1CCN1c2ccccc2Sc2ccc(S(C)=O)cc21 (stereo unspecified),–,0.0219 µM (active)
C=Cc1c(C)c2cc3[nH]c(cc4nc(cc5nc(cc1[nH]2)C(C)=C5CCC(=O)O)C(CCC(=O)O)=C4C)c(C)c3C=C,–,inactive
CC(=O)c1ccc2c(c1)N(CCCN(C)C)c1ccccc1S2,–,0.436 µM (active)
CC(C)C(=O)c1c(C(C)C)nn2ccccc12,–,inactive
COc1cc(C)c(Cc2cnc(N)nc2N)cc1OC,–,inactive
C=CCn1c(=O)n([C@@H]2O[C@H](CO)[C@@H](O)[C@H]2O)c2nc(N)[nH]c(=O)c21,–,inactive
Cc1cc(CC(=O)O)n(C)c1C(=O)c1ccc(Cl)cc1,–,inactive
OCC(O)CN1CCN(c2ccccc2)CC1 (stereo unspecified),–,inactive
CC(=O)NC(Cc1ccccc1)C(=O)O (stereo unspecified),–,inactive

# Target: Cytochrome P450 3A4 (Homo sapiens) (UniProt P08684)
# Experiment: Cytochrome P450 family 3 subfamily A member 4 (CYP3A4) small molecule antagonists: luciferase qHTS assay (AID 1645841); further: nearly all actives have a fitted effect of over 45% in size
# Details: P450-Glo CYP3A4 enzyme assay, luciferin luminescence; series mostly up to 57.4 µM
# In short: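 P450-Glo CYP3A4 enzyme with proluciferin substrate preincubated 10 min with compound at room temperature, then NADPH regeneration 1 h. Luciferin detection reagent added for 20 min; luminescence recorded. Ketoconazole positive control.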
# Sequence of Cytochrome P450 3A4 (Homo sapiens) (P08684 whole entry, looked up): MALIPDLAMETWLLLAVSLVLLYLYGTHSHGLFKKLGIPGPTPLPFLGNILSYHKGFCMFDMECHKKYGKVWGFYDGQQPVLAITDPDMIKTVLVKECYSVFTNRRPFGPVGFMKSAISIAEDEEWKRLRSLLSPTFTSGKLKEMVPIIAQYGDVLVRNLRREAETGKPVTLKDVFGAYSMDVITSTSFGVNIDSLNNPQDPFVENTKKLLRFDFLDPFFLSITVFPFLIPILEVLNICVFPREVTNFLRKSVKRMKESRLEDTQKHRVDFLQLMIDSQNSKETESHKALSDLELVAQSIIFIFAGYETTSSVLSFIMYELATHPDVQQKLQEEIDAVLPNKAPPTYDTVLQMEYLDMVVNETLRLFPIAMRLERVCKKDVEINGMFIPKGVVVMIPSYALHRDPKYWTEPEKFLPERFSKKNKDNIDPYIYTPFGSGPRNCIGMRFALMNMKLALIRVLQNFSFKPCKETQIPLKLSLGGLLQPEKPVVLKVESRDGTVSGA
SMILES,"activity change, negative = inhibition",outcome
C[C@@H]1CC[C@@]2(OC1)O[C@H]1C[C@H]3[C@@H]4CC[C@H]5C[C@@H](O)CC[C@]5(C)[C@H]4CC(=O)[C@]3(C)[C@H]1[C@@H]2C,37% [at 4.83 µM] (inactive),–
O=C(O)[C@@H]1CSCN1,–,inactive
CCN(CC)CCNC(=O)c1cc(Cl)c(N)cc1OC,–,inactive
CN(N=O)C(=O)N[C@@H]1[C@@H](O)[C@H](O)[C@@H](CO)O[C@@H]1O,–,inactive
c1ccc2c(CC3=NCCN3)cccc2c1,–,inactive
C[C@H](N)[C@H](O)c1cccc(O)c1,–,inactive
C=Cc1c(C)c2cc3[nH]c(cc4nc(cc5nc(cc1[nH]2)C(C)=C5CCC(=O)O)C(CCC(=O)O)=C4C)c(C)c3C=C,–,inactive
OCC(O)CN1CCN(c2ccccc2)CC1 (stereo unspecified),–,inactive
CC(=O)NC(Cc1ccccc1)C(=O)O (stereo unspecified),–,inactive

# Target: Cytochrome P450 2C9 (Homo sapiens) (UniProt P11712)
# Experiment: Cytochrome P450 family 2 subfamily C member 9 (CYP2C9) small molecule antagonists: luciferase biochemical (cell-free) qHTS assay (AID 1645842); further: nearly all actives have a fitted effect of over 55% in size; further: potency means the concentration at half of the fitted maximal effect
# Details: P450-Glo CYP2C9 enzyme assay, luciferin luminescence; series mostly up to 57.4 µM
# In short: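 P450-Glo CYP2C9 system: proluciferin substrate with enzyme in mix containing 0.4% BSA, 10 min at room temperature, then NADPH regeneration solution added and incubated 1 h at 37C. Detection reagent stopped reaction; luminescence read after 20 min as RLU.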
# Sequence of Cytochrome P450 2C9 (Homo sapiens) (P11712 whole entry, looked up): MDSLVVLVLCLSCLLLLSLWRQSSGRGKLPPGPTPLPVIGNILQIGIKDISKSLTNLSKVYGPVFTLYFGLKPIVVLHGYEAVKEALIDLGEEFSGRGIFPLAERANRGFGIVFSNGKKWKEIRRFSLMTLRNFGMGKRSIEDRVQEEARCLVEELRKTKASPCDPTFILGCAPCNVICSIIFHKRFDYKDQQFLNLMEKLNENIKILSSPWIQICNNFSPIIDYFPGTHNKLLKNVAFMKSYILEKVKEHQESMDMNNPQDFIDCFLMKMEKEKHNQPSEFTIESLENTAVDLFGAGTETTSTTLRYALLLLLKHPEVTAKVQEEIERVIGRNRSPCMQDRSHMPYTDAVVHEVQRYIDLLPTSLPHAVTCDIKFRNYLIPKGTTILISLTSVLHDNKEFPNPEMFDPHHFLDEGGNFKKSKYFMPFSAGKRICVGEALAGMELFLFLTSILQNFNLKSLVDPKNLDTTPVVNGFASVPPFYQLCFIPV
SMILES,"activity change, negative = inhibition",Potency
C[C@@H]1CC[C@@]2(OC1)O[C@H]1C[C@H]3[C@@H]4CC[C@H]5C[C@@H](O)CC[C@]5(C)[C@H]4CC(=O)[C@]3(C)[C@H]1[C@@H]2C,5.2% [at 4.83 µM] (inactive),–
O=C1NS(=O)(=O)c2ccccc21,–,inactive
O=c1cc(CO)occ1O,–,inactive
CC1(C)Oc2ccc(C#N)cc2[C@@H](N2CCCC2=O)[C@@H]1O,–,inactive
O=C(O)[C@@H]1CSCN1,–,inactive
CCN(CC)CCNC(=O)c1cc(Cl)c(N)cc1OC,–,inactive
NC(=O)N/N=C/c1ccc([N+](=O)[O-])o1,–,inactive
CN(N=O)C(=O)N[C@@H]1[C@@H](O)[C@H](O)[C@@H](CO)O[C@@H]1O,–,inactive
CN1CCN(C2Cc3ccccc3Sc3ccc(Cl)cc32)CC1 (stereo unspecified),–,8.49 µM (active)
CN(C)CCC=C1c2ccccc2CCc2ccccc21,–,inactive
CNCCCC1c2ccccc2C=Cc2ccccc21,–,inactive
CNC(=O)Oc1ccc2c(c1)[C@]1(C)CCN(C)[C@@H]1N2C,–,inactive
c1ccc2c(CC3=NCCN3)cccc2c1,–,inactive
O=c1[nH]c(=O)c2[nH]c(=O)[nH]c2[nH]1,8.18% [at 11.5 µM] (inactive),–
Cc1cc2nc3c(=O)[nH]c(=O)nc-3n(C[C@H](O)[C@H](O)[C@H](O)CO)c2cc1C,–,inactive
Cc1c(O)cccc1C(=O)N[C@@H](CSc1ccccc1)[C@H](O)CN1C[C@H]2CCCC[C@H]2C[C@H]1C(=O)NC(C)(C)C,–,15.5 µM (active)
CN1CCCCC1CCN1c2ccccc2Sc2ccc(S(C)=O)cc21 (stereo unspecified),–,inactive
C=Cc1c(C)c2cc3[nH]c(cc4nc(cc5nc(cc1[nH]2)C(C)=C5CCC(=O)O)C(CCC(=O)O)=C4C)c(C)c3C=C,–,inactive
CC(=O)c1ccc2c(c1)N(CCCN(C)C)c1ccccc1S2,–,inactive
CC(C)C(=O)c1c(C(C)C)nn2ccccc12,–,inactive
COc1cc(C)c(Cc2cnc(N)nc2N)cc1OC,–,inactive
C=CCn1c(=O)n([C@@H]2O[C@H](CO)[C@@H](O)[C@H]2O)c2nc(N)[nH]c(=O)c21,–,inactive
Cc1cc(CC(=O)O)n(C)c1C(=O)c1ccc(Cl)cc1,–,inactive
OCC(O)CN1CCN(c2ccccc2)CC1 (stereo unspecified),–,inactive
CC(=O)NC(Cc1ccccc1)C(=O)O (stereo unspecified),–,inactive

# Reference: PubChem BioAssay (NCATS)
